Reference: PubChem BioAssay AID1159580 (chemical genetic matrix, 2015)
Where “and” joins values, the source holds several entries; their conditions need not be identical. Identical values can stand only once. Among all 5,500 compounds or so, about 2,000 (36%) were called active. Another 18% or so got no clear call; they are omitted. Rule as the data show it: active = normalized growth mostly below about 0.91 (no sharp cut-off); inconclusive = no clear call, values can overlap the other calls; inactive = mostly above about 0.92. This is one part of the list.

Assay: chemical genetic growth profiling, strain panel (AID 1159580);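 also: tested at 20 µM; growth read once vehicle control cultures reached saturation at 30 °C; 1 = growth at the plate median or of vehicle wells; lower values mean less growth of the strain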
Conditions: S. cerevisiae deletion strains, growth OD
[1] = locus YGR078C, strain PAC10, hits give low values
[2] = locus YGR229C, strain SMI1, hits give low values
[3] = locus YMR263W, strain SAP30, hits give low values
[4] = locus YMR307W, strain GAS1, hits give low values

Measured: normalized growth

CN1C2CCC1CC(OC(c1ccccc1)c1ccc(Cl)cc1)C2 (centres undefined)
inactive: locus YAL040C, strain CLN3, hits give low values 1.01 | locus YCL061C, strain MRC1 (second series), hits give low values 1 | locus YDR150W, strain NUM1, hits give low values 0.997 | locus YDR363W, strain ESC2, hits give low values 0.958 | locus YER002W, strain NOP16, hits give low values 1.04 | [1] 1.02 | [3] 0.997 | [4] 0.994 | locus YNL153C, strain GIM3, hits give low values 0.987 | locus YNL175C, strain NOP13, hits give low values 1.04 | locus YNL197C, strain WHI3, hits give low values 1.03 | locus YNL224C, strain SQS1, hits give low values 1.05 | locus YOR083W, strain WHI5 (second series), hits give low values 1.01 | locus YPL241C, strain CIN2, hits give low values 0.993
active: [2] 0.844

CN1C2C[C@H](OC(=O)[C@H](CO)c3ccccc3)C[C@H]1[C@@H](O)C2
inactive: locus YAL021C, strain ccr4, hits give low values 0.979 | locus YAL026C, strain drs2, hits give low values 1.04 | locus YAL030W, strain snc1, hits give low values 1.02 | locus YBL061C, strain skt5, hits give low values 1.03 | locus YBR009C, strain hhf1, hits give low values 1.01 | locus YBR021W, strain FUR4, hits give low values 0.995 | locus YBR023C, strain chs3, hits give low values 1.02 | locus YBR171W, strain sec66, hits give low values 1.01 | locus YBR229C, strain ROT2, hits give low values 1.01 | locus YBR231C, strain swc5, hits give low values 1.02 | locus YBR279W, strain paf1, hits give low values 1.02 | locus YCL011C, strain gbp2, hits give low values 1.01 | locus YCL016C, strain dcc1, hits give low values 0.998 | locus YCL029C, strain bik1, hits give low values 0.997 | locus YCL069W, strain vba3, hits give low values 1.01 | locus YCR088W, strain abp1, hits give low values 1.01 | locus YDL005C, strain med2, hits give low values 1.03 | locus YDL035C, strain GPR1, hits give low values 1.02 | locus YDL040C, strain nat1, hits give low values 1.02 | locus YDL074C, strain BRE1, hits give low values 1.01 | locus YDL101C, strain DUN1, hits give low values 1.01 | locus YDL134C, strain PPH21, hits give low values 1.01 | locus YDL185W, strain tfp1, hits give low values 0.992 | locus YDL192W, strain arf1, hits give low values 0.995 | locus YDR001C, strain nth1, hits give low values 1.02 | locus YDR069C, strain doa4, hits give low values 1.03 | locus YDR101C, strain arx1, hits give low values 1 | locus YDR137W, strain rgp1, hits give low values 1.03 | locus YDR159W, strain sac3, hits give low values 1.05 | locus YDR162C, strain NBP2, hits give low values 1.02 | locus YDR195W, strain ref2 1.01 | locus YDR297W, strain sur2, hits give low values 1.02 | locus YDR318W, strain mcm21, hits give low values 1 | locus YDR334W, strain swr1, hits give low values 1.01 | locus YDR335W, strain msn5, hits give low values 1.02 | locus YDR388W, hits give low values 1 | locus YDR392W, strain spt3, hits give low values 0.911 | locus YDR502C, strain sam2, hits give low values 1.01 | locus YEL003W, strain gim4, hits give low values 1.03 | locus YEL037C, strain rad23, hits give low values 1.01 | locus YEL061C, strain CIN8 (second series), hits give low values 1.02 | locus YEL061C, strain CIN8, hits give low values 1.01 | locus YER015W, strain faa2, hits give low values 1.01 | locus YER016W, strain bim1, hits give low values 1.03 | locus YER110C, hits give low values 1 | locus YER111C, strain swi4, hits give low values 1.02 | locus YER155C, strain BEM2 (second series), hits give low values 1.02 | locus YER155C, strain BEM2, hits give low values 1.01 | locus YER167W, strain BCK2, hits give low values 1 | locus YFR010W, strain ubp6, hits give low values 1.04 | locus YGL078C, strain dbp3, hits give low values 0.999 | locus YGL086W, strain mad1, hits give low values 0.993 | locus YGL167C, strain pmr1, hits give low values 1.02 | locus YGL173C, strain kem1, hits give low values 1.03 | locus YGL227W, strain vid30, hits give low values 1.02 | locus YGL240W, strain doc1, hits give low values 1.02 | locus YGL248W, strain PDE1, hits give low values 1.01 | locus YGL253W, strain hxk2, hits give low values 1.04 | [1] 1.01 | locus YGR135W, strain pre9, hits give low values 1 | [2] 1.02 | locus YGR252W, strain gcn5, hits give low values 0.955 | locus YHR013C, strain ard1, hits give low values 1.01 | locus YHR027C, strain rpn1, hits give low values 1.01 | locus YHR030C, strain SLT2, hits give low values 1.01 | locus YHR079C, strain IRE1 (second series), hits give low values 1 | locus YHR079C, strain IRE1, hits give low values 0.992 | locus YHR094C, strain hxt1, hits give low values 0.992 | locus YHR129C, strain ARP1, hits give low values 1.01 | locus YHR142W, strain chs7, hits give low values 1.03 | locus YHR200W, strain rpn10, hits give low values 1 | locus YIL066C, strain RNR3, hits give low values 1.02 | locus YIL073C, strain SPO22, hits give low values 1.01 | locus YIL125W, strain kgd1, hits give low values 0.991 | locus YIR030C, strain dcg1, hits give low values 0.99 | locus YJL092W, strain hpr5, hits give low values 1.02 | locus YJL095W, strain BCK1 (second series), hits give low values 1.01 | locus YJL095W, strain BCK1, hits give low values 1.02 and 1 | locus YJL115W, strain asf1, hits give low values 1.01 | locus YJL129C, strain trk1, hits give low values 1.02 | locus YJL134W, strain LCB3, hits give low values 1.01 | locus YJL154C, strain vps35, hits give low values 1.02 | locus YJL164C, strain tpk1, hits give low values 0.996 | locus YJL166W, strain qcr8, hits give low values 1.03 | locus YJL168C, strain set2, hits give low values 1 | locus YJL187C, strain SWE1 (second series), hits give low values 1.01 | locus YJR043C, strain POL32, hits give low values 1.03 | locus YJR066W, strain TOR1, hits give low values 0.96 | locus YJR075W, strain HOC1, hits give low values 1.01 | locus YKL009W, strain mrt4, hits give low values 1.01 | locus YKL068W, hits give low values 0.987 | locus YKL085W, strain MDH1 (second series), hits give low values 1.01 | locus YKL085W, strain MDH1, hits give low values 1.01 | locus YKL160W, strain elf1, hits give low values 1 | locus YKL190W, strain CNB1, hits give low values 1.01 | locus YKR001C, strain vps1, hits give low values 0.981 | locus YKR026C, strain gcn3, hits give low values 1.01 | locus YKR091W, strain srl3, hits give low values 1.02 | locus YLL001W, strain dnm1, hits give low values 1.02 | locus YLL026W, hits give low values 1.02 | locus YLL041C, strain sdh2, hits give low values 1.02 | locus YLR027C, strain aat2, hits give low values 1.03 | locus YLR039C, strain RIC1, hits give low values 1.03 | locus YLR058C, strain SHM2, hits give low values 1.01 | locus YLR102C, strain apc9, hits give low values 0.997 | locus YLR113W, strain HOG1, hits give low values 0.978 | locus YLR221C, strain rsa3, hits give low values 1.02 | locus YLR258W, strain gsy2, hits give low values 1.02 | locus YLR262C, strain YPT6 (second series), hits give low values 1.03 | locus YLR262C, strain YPT6, hits give low values 1.05 | locus YLR268W, strain sec22, hits give low values 0.995 | locus YLR320W, strain mms22, hits give low values 1.04 | locus YLR330W, strain CHS5, hits give low values 1.01 | locus YLR342W, strain FKS1 (second series), hits give low values 1.02 | locus YLR342W, strain FKS1, hits give low values 1.02 | locus YLR357W, strain rsc2, hits give low values 1 | locus YLR370C, strain arc18, hits give low values 1.01 | locus YLR371W, strain rom2, hits give low values 0.989 | locus YLR384C, strain iki3, hits give low values 1.02 | locus YLR418C, strain cdc73, hits give low values 0.991 | locus YML016C, strain PPZ1, hits give low values 1.01 | locus YML032C, strain rad52, hits give low values 0.99 | locus YML120C, strain ndi1, hits give low values 1 | locus YML124C, strain tub3, hits give low values 1 | locus YMR058W, strain fet3, hits give low values 1.03 | locus YMR078C, strain ctf18, hits give low values 0.999 | locus YMR125W, strain sto1, hits give low values 0.983 | locus YMR129W, hits give low values 1.02 | locus YMR205C, strain PFK2, hits give low values 1.04 | locus YMR223W, strain ubp8, hits give low values 1.02 | locus YMR231W, strain pep5, hits give low values 1.01 | [3] 1.01 | [4] 0.97 | locus YNL067W, strain RPL9B, hits give low values 1.01 | locus YNL071W, strain lat1, hits give low values 1.02 | locus YNL183C, strain NPR1, hits give low values 0.96 | locus YNL209W, strain ssb2, hits give low values 1.04 | locus YNL233W, strain BNI4, hits give low values 0.992 | locus YNL248C, strain rpa49, hits give low values 0.941 | locus YNL250W, strain rad50, hits give low values 1 | locus YNL271C, strain bni1, hits give low values 0.99 | locus YNL298W, strain CLA4, hits give low values 1.02 | locus YNL307C, strain MCK1, hits give low values 0.995 | locus YNL322C, strain KRE1 (second series), hits give low values 1.01 | locus YNR049C, strain mso1, hits give low values 1.01 | locus YNR052C, strain pop2, hits give low values 0.992 | locus YOL006C, strain TOP1, hits give low values 0.998 | locus YOL012C, strain htz1 0.77 | locus YOL147C, strain pex11, hits give low values 1 | locus YOR001W, strain rrp6, hits give low values 1.04 | locus YOR061W, strain CKA2, hits give low values 1.01 | locus YOR069W, strain VPS5, hits give low values 1.01 | locus YOR070C, strain gyp1, hits give low values 1.03 | locus YOR080W, strain dia2, hits give low values 1.02 | locus YOR083W, strain WHI5, hits give low values 1.01 | locus YOR106W, strain vam3, hits give low values 0.994 | locus YOR136W, strain idh2, hits give low values 0.992 | locus YOR144C, strain elg1, hits give low values 0.997 | locus YOR184W, strain ser1, hits give low values 1.02 | locus YOR231W, strain MKK1, hits give low values 0.99 | locus YOR265W, strain rbl2, hits give low values 1.01 | locus YOR270C, strain vph1, hits give low values 1.07 | locus YOR290C, strain snf2, hits give low values 0.969 | locus YOR316C, strain cot1, hits give low values 1 | locus YPL051W, strain arl3, hits give low values 1 | locus YPL078C, strain atp4, hits give low values 0.984 | locus YPL106C, strain sse1, hits give low values 1.01 | locus YPL240C, strain hsp82, hits give low values 1.02 | locus YPL256C, strain CLN2, hits give low values 1 | locus YPR119W, strain clb2, hits give low values 1 | locus YPR141C, strain kar3, hits give low values 0.995 | locus YPR163C, strain tif3, hits give low values 1.02 | locus YPR167C, strain met16, hits give low values 1 | strain wtn01, hits give low values 0.986
